Measured values reported in paper PMC4336329 (PLoS ONE, 2015).
The whole screen tested about 310,000 compounds, of which about 14,000 (4.5%) showed an effect of 50% or more. The effect is printed as a negative number. What follows is part of a selection rich in strong results, with near analogues and random picks from the rest.

target: human ether-à-go-go-related gene (hERG) potassium channel (human, UniProt Q12809); test: primary screen, population patch clamp on CHO cells stably expressing hERG; higher = less effect of the substance
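Note: peak tail current of the secondary pulse compared with the same well before compound.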

Sequence of human ether-à-go-go-related gene (hERG) potassium channel (Q12809 whole entry, looked up): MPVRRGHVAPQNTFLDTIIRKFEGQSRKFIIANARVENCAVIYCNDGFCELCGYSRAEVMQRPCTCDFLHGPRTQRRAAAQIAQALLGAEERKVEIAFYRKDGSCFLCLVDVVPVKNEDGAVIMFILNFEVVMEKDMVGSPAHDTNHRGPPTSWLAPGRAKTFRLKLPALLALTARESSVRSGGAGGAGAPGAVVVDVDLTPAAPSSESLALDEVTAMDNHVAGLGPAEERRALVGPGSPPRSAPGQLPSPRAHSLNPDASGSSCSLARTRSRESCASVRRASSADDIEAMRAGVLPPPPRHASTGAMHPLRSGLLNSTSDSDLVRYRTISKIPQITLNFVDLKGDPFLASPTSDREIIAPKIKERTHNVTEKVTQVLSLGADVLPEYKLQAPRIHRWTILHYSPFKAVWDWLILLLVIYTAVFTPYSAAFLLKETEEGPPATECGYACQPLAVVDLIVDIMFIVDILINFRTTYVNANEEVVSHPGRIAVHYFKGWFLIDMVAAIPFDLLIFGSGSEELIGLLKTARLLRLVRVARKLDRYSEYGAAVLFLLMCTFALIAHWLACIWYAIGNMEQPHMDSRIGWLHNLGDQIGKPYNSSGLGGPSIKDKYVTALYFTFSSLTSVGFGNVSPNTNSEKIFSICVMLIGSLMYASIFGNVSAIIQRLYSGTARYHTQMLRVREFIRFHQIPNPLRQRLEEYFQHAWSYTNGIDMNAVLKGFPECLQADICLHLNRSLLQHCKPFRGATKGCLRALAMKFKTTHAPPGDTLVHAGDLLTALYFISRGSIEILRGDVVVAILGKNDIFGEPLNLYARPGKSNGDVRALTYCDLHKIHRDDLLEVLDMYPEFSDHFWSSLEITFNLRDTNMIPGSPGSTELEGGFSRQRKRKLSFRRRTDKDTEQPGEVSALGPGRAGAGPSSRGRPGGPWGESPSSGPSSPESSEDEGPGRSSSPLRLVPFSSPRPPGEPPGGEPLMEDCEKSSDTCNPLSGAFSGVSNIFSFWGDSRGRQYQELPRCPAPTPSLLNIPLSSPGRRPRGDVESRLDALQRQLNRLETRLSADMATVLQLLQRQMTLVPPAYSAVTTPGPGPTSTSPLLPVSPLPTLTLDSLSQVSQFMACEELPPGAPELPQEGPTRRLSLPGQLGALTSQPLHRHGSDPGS

Row | Structure (SMILES) | hERG current change (%, negative = inhibition) at 10uM [%]
1 | CCOCCn1c(COc2ccccc2)nc2ccccc21 | -33.6
2 | COc1ccc(OCc2nn3c(-c4ccco4)nnc3s2)cc1 | -36.6
3 | COCCOC(=O)c1c(N)n(Cc2ccco2)c2nc3ccccc3nc12 | -56.7
4 | Oc1ccc(-c2nc3ccccn3c2NCc2ccc3c(c2)OCO3)cc1 | -45.8
5 | O=C(c1cc(-c2ccc(Cl)c(Cl)c2)on1)N1CCOCC1 | -14.1
6 | Cc1ccc(NC(=O)CCN2CCN(C/C=C/c3ccccc3)CC2)cc1.Cl | -90.9
7 | C=CCc1cccc(C=Nc2ccc(Br)cc2)c1O | -4.96
8 | COc1cc(NC(=O)c2ccc(NS(=O)(=O)c3c(C)noc3C)cc2)cc(OC)c1 | 1.03
9 | COc1ccc(/C=C/C(=O)Nc2ccc(C)cc2)cc1S(=O)(=O)N1CCOCC1 | -32.6
10 | Cc1cc(C)c(OCCNCc2ccccc2)c(C)c1.O=C(O)C(=O)O | -5.71
11 | COc1ccc(NC(=O)Nc2ccc3nccnc3c2)cc1 | 2.71
12 | COc1ccc(CCNC(=O)C2CCCN(S(C)(=O)=O)C2)cc1OC (stereo not shown) | 12
13 | CCOC(=O)c1ccc(NC(=S)N2CCC(O)CC2)cc1 | 18
14 | CCCCOP(=O)(OCCCC)/C(C#N)=C(/C)O | 13.1
15 | CCOC(=O)c1c(NC(=O)CN2CCN(C(=O)c3ccco3)CC2)sc(C)c1C | -8.41
16 | Cc1ccc(C)c(-c2cc(C(=O)Nc3cccc(C(=O)O)c3)c3ccccc3n2)c1 | 20.3
17 | O=C(c1ccco1)N1CCN(C(=O)C2Cc3ccccc3CN2S(=O)(=O)c2ccc(F)cc2)CC1 (stereo not shown) | -70.6
18 | Cc1ccc(-c2nc(CS(=O)CC(=O)N3CCN(c4ccccc4)CC3)c(C)o2)cc1 (stereo not shown) | -31.3
19 | O=C(Nc1cccc(F)c1)N1CCC(n2c(=O)[nH]c3ccccc32)CC1 | -19
20 | CN1/C(=C\C(=O)CSc2nnc(N)s2)C(C)(C)c2ccccc21 | 0.532
21 | CN1CCN(C(=O)C2=C[C@H](c3ccc(C(F)(F)F)cc3)C[C@H](OCc3ccc(CO)cc3)O2)CC1 | -40.4
22 | OCCOc1cccc(CN2CCC(CO)(CCOc3ccccc3)CC2)c1 | -51.3

Row | Structure (SMILES) | hERG current change (%, negative = inhibition) at 10uM [%]
23 | CCc1ccc(OCC(O)CN2CCCC2)cc1.Cl (stereo not shown) | -13.8
24 | CCCCNC(=S)N(C)/N=C/c1ccccc1F | 2.14
25 | CCOc1ccc(OCC(O)CN2CCc3ccccc3C2)cc1.Cl (stereo not shown) | -66.3
26 | Cc1ccc(NC(=O)CSc2nnc(C3COc4ccccc4O3)o2)c(Cl)c1 (stereo not shown) | 12.5
27 | Cc1ccc2c(c1)C1CN(C)CCC1N2C(=O)COc1ccc(N(C)C(=O)C(C)(C)C)cc1 (stereo not shown) | -9.48
28 | c1ccc(Cc2noc(CN3CCN(CCOc4ccccc4)CC3)n2)cc1 | -40.9
29 | CCOC(=O)c1cc(-c2ccc(OC)cc2)nn1-c1ccc(C(=O)O)cc1 | 16.3
30 | CCc1ccc(-c2cc3c(=O)n(CC(=O)NCCCN4CCN(Cc5ccccc5)CC4)nc(C)n3n2)cc1 | -22.7
31 | CCN1CCCC1CN(Cc1cc2cc(C)cc(C)c2[nH]c1=O)C(=O)Nc1ccccc1OC (stereo not shown) | -61.4
32 | CCn1c(SCC(=O)N2CCN(c3cccc(Cl)c3)CC2)nc2ccccc2c1=O | -39.1
33 | CC(NC(=O)c1ccco1)C(=O)N1CCN(C(c2ccccc2)c2ccccc2)CC1 (stereo not shown) | -15.7
34 | O=C(N/C(=C\c1ccco1)C(=O)N1CCOCC1)c1ccc([N+](=O)[O-])cc1 | -70.8
35 | Cc1ccc2nc3c(cc(C(=O)NC4CCCC4)c(=N)n3C3CCCCC3)c(=O)n2c1 | -77.2
36 | CC(=O)c1cccc(NC(=O)c2cc(-c3cccs3)on2)c1 | 27
37 | COc1cc2c(cc1OC)C(=O)Cc1ccc3c(c1CN(C)CC2)OCO3 | -54.1
38 | CCN(CC(=O)NCc1cccs1)C(=O)c1ccccc1F | 9.12
39 | COc1ccc(N(C(=O)/C=C/c2ccccc2)C2=CC3CCC(C2)N3C)cc1.Cl (stereo not shown) | -74.6
40 | Cc1c(C(=O)Nc2ccc3c(c2)OCCO3)oc2ccc(Br)cc12 | 0.46
41 | CC(C)Cn1c(N)c(C(=O)COC(=O)c2cc(F)cc(F)c2)c(=O)n(C)c1=O | -42.1
42 | COc1ccc(Cn2c(C(F)(F)F)ccc(C(N)=O)c2=O)cc1 | 1.62
43 | CC1CN(C(=O)CCC(=O)NC2CCCCC2)c2ccccc2S1 (stereo not shown) | -19.5
44 | COC(=O)c1ccccc1NC(=O)Cn1c(=O)n(CCC(=O)NC2CCN(Cc3ccccc3)CC2)c(=O)c2ccccc21 | -34.8

Row | Structure (SMILES) | hERG current change (%, negative = inhibition) at 10uM [%]
45 | CC(=O)c1cccc(NC(=O)COc2ccc(S(=O)(=O)N3CCOCC3)cc2)c1 | -10.1
46 | CCOC(=O)C1(CCOc2ccccc2)CCN(Cc2ccc(OC)cc2)CC1 | -75.1
47 | CC(=O)Nc1ccc(NC(=O)C(C)Sc2nc3ccccc3c(=O)n2CC2CCCO2)cc1 (stereo not shown) | 7.41
48 | O=C(Nc1sc2c(c1C(=O)O)CCCCC2)c1cccnc1 | 16.7
49 | CC(C)c1nnc(NC(=O)c2cnccn2)s1 | 16.2
50 | CCOc1ccc(CCNc2nc3c(c(=O)n(C)c(=O)n3C)n2CC)cc1OCC | 3.1
51 | CSc1ccccc1C(=O)C1CCCN(C(=O)c2cc(C(C)C)no2)C1 (stereo not shown) | -69.6
52 | CCC(=O)c1ccc(OCC(O)CN2CCc3ccccc3C2)cc1.Cl (stereo not shown) | -63.7
53 | N#Cc1ccc(NC(=O)CN2C(=O)NC(Cc3ccccc3)C2=O)cc1 (stereo not shown) | -57.7
54 | Cn1ncc(C#N)c1NC(=O)C1CC(c2ccc(Cl)c(Cl)c2)=NO1 (stereo not shown) | -9.94
55 | Cc1cc(C)c2[nH]c(=O)c(CN(CC3CCCO3)C(=S)NCc3ccco3)cc2c1 (stereo not shown) | -4.81
56 | Cc1ccc(C(=O)OCC(=O)Nc2ncc(Cl)cc2Cl)cc1NC(=O)c1ccco1 | -48.7
57 | CCN1CCN(c2ccc(S(=O)(=O)N3CCCCC3)cc2NC(=O)COc2cc(C)ccc2Cl)CC1 | -14.1
58 | COc1cccc(-n2cnc3sc(C)c(C)c3c2=O)c1 | -12
59 | CCN(CC1CCCN(CCc2cccc(F)c2)C1)C(=O)c1cc2ccccc2o1 (stereo not shown) | -79.6
60 | Cc1ccc(-c2nn(CC(=O)N3CCOCC3)c(=O)c3ccccc23)cc1S(=O)(=O)N(C)C | -22.6
61 | O=[N+]([O-])c1cccc(/C=N/n2c(C3CCCCC3)n[nH]c2=S)c1 | 11.9
62 | O=S(=O)(/C=C/c1ccccc1)N1CCN(c2ccccc2)CC1 | -2.08
63 | O=C(c1cccc(S(=O)(=O)Nc2ccc(F)cc2)c1)N1CCCC1 | -3.1
64 | COc1ccccc1CNS(=O)(=O)c1c(C(=O)N2CCCCC2)c(C)n(C)c1C | 5.51
65 | CCN1CCN(c2ncc(C(=O)Nc3c(F)cc(F)cc3Br)c3ccccc23)CC1 | -60
66 | CN(C)S(=O)(=O)c1ccc(Cl)c(NC(=O)CSc2nc3c(cc2C#N)C(=O)CC(C)(C)C3)c1 | -65.3

Row | Structure (SMILES) | hERG current change (%, negative = inhibition) at 10uM [%]
67 | CC(C)N(C(=O)Cn1c(SCC(=O)Nc2nccs2)nc2ccccc21)C(C)C | 12.6
68 | CCCn1nnc(NC(=O)c2ccc(-c3cc(Cl)ccc3Cl)o2)n1 | 6.96
69 | Cc1ccc(S(=O)(=O)N2CCN(CC(=O)N/N=C/c3ccc(Br)s3)CC2)cc1 | -49
70 | CN(Cc1ccccc1F)C(=O)CN1CCN(S(=O)(=O)c2ccc3c(c2)OCCCO3)CC1 | -18.4
71 | CN1CCC(N(C)C(=S)NC(=O)c2cc(-c3cccc(Br)c3)nc3ccccc23)CC1 | -15.3
72 | COc1ccc(N2CCN(C(=O)COc3ccc4ccccc4c3)CC2)cc1 | 5.36
73 | O=C(CN1CCN(Cc2ccccc2Cl)C1=O)NCc1cccnc1 | -1.97
74 | CCCNc1nc2c(c(=O)[nH]c(=O)n2C)n1CCC(C)C | -0.274
75 | CC(C)(C)c1ccc(NC(=O)CN2C(=O)NC(C)(C3CC3)C2=O)cc1 (stereo not shown) | -25.5
76 | O=C(NN=C(c1ccccc1)c1ccccc1)C(CCl)C1CCCCC1 (stereo not shown) | -2.74
77 | COc1ccccc1CCC(=O)Nc1ncc(C)s1 | 16.3
78 | CCn1cc(CN2CCCC(C(=O)Nc3ccc(-c4cscn4)cc3)C2)c(C)n1 (stereo not shown) | -8.71
79 | C=CCn1c(SCC(=O)Nc2sccc2C(N)=O)nc2sc(CC)cc2c1=O | -1.95
80 | CCCNC(=O)c1ccc(N2CCC3(CC2)CC(c2cccc(Br)c2)=NO3)c([N+](=O)[O-])c1 | -14.2
81 | c1ccc(C2Nc3cccc4cccc(c34)N2)cc1 | 14
82 | COc1ccc(CCNC(=O)c2cccc(S(=O)(=O)N3CCOCC3)c2)cc1OC | 1.15
83 | Cc1cc(C)cc(-c2nnc(SCc3ccc(C(=O)O)cc3)o2)c1 | -74
84 | COCCNC(C(=O)Nc1cc(Cl)cc(Cl)c1)c1ccccc1 (stereo not shown) | -16.4
85 | O=[N+]([O-])c1ccc(S(=O)(=O)NCC(c2cccnc2)N2CCOCC2)cc1 (stereo not shown) | -22
86 | S=c1[nH]nc(-c2ccc3ccccc3n2)n1-c1ccc2c(c1)OCCO2 | 17.7
87 | COc1cc(CNCCc2c[nH]c3ccccc23)ccc1OCc1ccccc1F.Cl | -52
88 | CCOC(=O)N1CCN(C(=O)C(NC(=O)c2ccc(CC)cc2)C(C)C)CC1 (stereo not shown) | -19.5
